Experimental data as given in publication PMC5540273 (PLoS ONE, 2017).
Values joined by “and” are separate entries in the source; they are usually repeats but may differ in a detail not shown here. Identical values can stand only once. Like-named read-outs stand apart in the source and are kept apart here.

Experiments:
Conditions in all cases: concentration: 1 μM, replicates: in singlicate, n = 1
[1] = test system: T1, VPS34
T1 construct: gene PIK3C3

[2] = test system: VRK2
[3] = test system: WEE1
[4] = test system: WEE2
[5] = test system: WNK1
[6] = test system: WNK2
[7] = test system: WNK3
[8] = test system: WNK4
[9] = test system: T2, YANK1
T2 construct: gene STK32A

[10] = test system: T3, YANK2
T3 construct: gene STK32B

[11] = test system: T4, YANK3
T4 construct: gene STK32C

[12] = test system: T5, YES
T5 construct: gene YES1

[13] = test system: T6, YSK1
T6 construct: gene STK25

[14] = test system: T7, YSK4
T7 construct: gene MAP3K19

[15] = test system: ZAK
[16] = test system: ZAP70
[17] = test system: T8, p38-alpha
T8 construct: gene MAPK14

[18] = test system: T9, p38-beta
T9 construct: gene MAPK11

[19] = test system: p38-delta
[20] = test system: T10, p38-gamma
T10 construct: gene MAPK12
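Also: KINOMEscan kinase panel screen.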

Cc1cccc(Cn2ccn3c(=O)cc(N4CCOCC4)nc23)c1 [GSK2297542]
%Inh [1]: 94.6%
%Inh [2]: 0%
%Inh [3]: 22%
%Inh [4]: 22%
%Inh [5]: 9%
%Inh [6]: 6%
%Inh [7]: 12%
%Inh [8]: 8%
%Inh [9]: 20%
%Inh [10]: 0%
%Inh [11]: 16%
%Inh [12]: 19%
%Inh [13]: 17%
%Inh [14]: 12%
%Inh [15]: 17%
%Inh [16]: 0%
%Inh [17]: 27%
%Inh [18]: 0%
%Inh [19]: 36%
%Inh [20]: 51%

NS(=O)(=O)CCc1cccc(Nc2nccc(-c3c(-c4cccc(NC(=O)c5c(F)cccc5F)c4)nn4ccccc34)n2)c1 [GSK336735]
%Inh [1]: 0%
%Inh [2]: 0%
%Inh [3]: 0%
%Inh [4]: 0%
%Inh [5]: 0%
%Inh [6]: 6%
%Inh [7]: 18%
%Inh [8]: 12%
%Inh [9]: 23%
%Inh [10]: 77%
%Inh [11]: 37%
%Inh [12]: 99.8%
%Inh [13]: 24%
%Inh [14]: 20%
%Inh [15]: 98.4%
%Inh [16]: 0%
%Inh [17]: 97.8%
%Inh [18]: 98.7%
%Inh [19]: 54%
%Inh [20]: 0%

Cc1cccc(-c2nc(Nc3ccc4ncsc4c3)c3ccccc3n2)n1 [GW867588]
%Inh [1]: 0%
%Inh [2]: 0%
%Inh [3]: 8%
%Inh [4]: 6%
%Inh [5]: 0%
%Inh [6]: 6%
%Inh [7]: 31%
%Inh [8]: 0%
%Inh [9]: 0%
%Inh [10]: 0%
%Inh [11]: 29%
%Inh [12]: 0%
%Inh [13]: 0%
%Inh [14]: 11%
%Inh [15]: 0%
%Inh [16]: 10%
%Inh [17]: 0%
%Inh [18]: 0%
%Inh [19]: 0%
%Inh [20]: 0%

COc1ccc(Nc2ncc(C#N)c(Nc3ccccc3C(N)=O)n2)cc1N1CCN(C)CC1.Cl [GSK1558669]
%Inh [1]: 43%
%Inh [2]: 0%
%Inh [3]: 99.8%
%Inh [4]: 100%
%Inh [5]: 66%
%Inh [6]: 31%
%Inh [7]: 4%
%Inh [8]: 0%
%Inh [9]: 93.5%
%Inh [10]: 68%
%Inh [11]: 48%
%Inh [12]: 98.8%
%Inh [13]: 95.2%
%Inh [14]: 99.7%
%Inh [15]: 64%
%Inh [16]: 98.1%
%Inh [17]: 0%
%Inh [18]: 0%
%Inh [19]: 0%
%Inh [20]: 32%

CC(C)(CN)c1nc(-c2ccc(Cl)c(O)c2)c(-c2ccncc2)[nH]1.O=C(O)C(F)(F)F [SB-477794]
%Inh ([1]; 1 µM): 0% and 48%
%Inh ([2]; 1 µM): 41% and 42%
%Inh ([3]; 1 µM): 8% and 7%
%Inh [4]: 0%
%Inh ([5]; 1 µM): 16% and 0%
%Inh ([6]; 1 µM): 1% and 9%
%Inh ([7]; 1 µM): 52% and 39%
%Inh ([8]; 1 µM): 47% and 49%
%Inh ([9]; 1 µM): 95.3% and 93.8%
%Inh ([10]; 1 µM): 93.6% and 94%
%Inh ([11]; 1 µM): 86% and 83%
%Inh ([12]; 1 µM): 88% and 86%
%Inh ([13]; 1 µM): 6% and 96.1%
%Inh ([14]; 1 µM): 87% and 65%
%Inh ([15]; 1 µM): 100% and 59%
%Inh ([16]; 1 µM): 58% and 0%
%Inh ([17]; 1 µM): 99.8% and 99.3%
%Inh ([18]; 1 µM): 53% and 58%
%Inh ([19]; 1 µM): 29% and 0%
%Inh ([20]; 1 µM): 19% and 63%

c1ccc(-c2n[nH]cc2-c2ccnc3ccccc23)nc1 [GW271431]
%Inh [1]: 20%
%Inh [2]: 0%
%Inh [3]: 9%
%Inh [4]: 2%
%Inh [5]: 7%
%Inh [6]: 11%
%Inh [7]: 15%
%Inh [8]: 0%
%Inh [9]: 19%
%Inh [10]: 4%
%Inh [11]: 18%
%Inh [12]: 21%
%Inh [13]: 1%
%Inh [14]: 28%
%Inh [15]: 28%
%Inh [16]: 0%
%Inh [17]: 29%
%Inh [18]: 0%
%Inh [19]: 52%
%Inh [20]: 0%

CN(C1=C(c2ccccc2)C(=O)NC1=O)c1ccccc1 [SB-334860]
%Inh [1]: 0%
%Inh [2]: 8%
%Inh [3]: 13%
%Inh [4]: 0%
%Inh [5]: 8%
%Inh [6]: 28%
%Inh [7]: 17%
%Inh [8]: 1%
%Inh [9]: 0%
%Inh [10]: 15%
%Inh [11]: 17%
%Inh [12]: 17%
%Inh [13]: 21%
%Inh [14]: 9%
%Inh [15]: 79%
%Inh [16]: 0%
%Inh [17]: 0%
%Inh [18]: 5%
%Inh [19]: 22%
%Inh [20]: 5%

COc1ccc(Nc2nccc(N3CCC(NC(=O)Nc4cccc(C(C)=O)c4)C3)n2)cc1 (stereo not shown) [GSK1379731]
%Inh [1]: 31%
%Inh [2]: 95.1%
%Inh [3]: 6%
%Inh [4]: 0%
%Inh [5]: 4%
%Inh [6]: 6%
%Inh [7]: 28%
%Inh [8]: 0%
%Inh [9]: 0%
%Inh [10]: 0%
%Inh [11]: 0%
%Inh [12]: 0%
%Inh [13]: 0%
%Inh [14]: 7%
%Inh [15]: 0%
%Inh [16]: 0%
%Inh [17]: 0%
%Inh [18]: 0%
%Inh [19]: 42%
%Inh [20]: 0%

Cl.Nc1ncnc2occ(-c3ccc(NC(=O)Nc4cc(C(F)(F)F)ccc4F)cc3)c12 [SB-707548]
%Inh [1]: 5%
%Inh [2]: 0%
%Inh [3]: 10%
%Inh [4]: 6%
%Inh [5]: 4%
%Inh [6]: 11%
%Inh [7]: 28%
%Inh [8]: 13%
%Inh [9]: 0%
%Inh [10]: 17%
%Inh [11]: 7%
%Inh [12]: 60%
%Inh [13]: 50%
%Inh [14]: 99.9%
%Inh [15]: 42%
%Inh [16]: 19%
%Inh [17]: 86%
%Inh [18]: 63%
%Inh [19]: 93.4%
%Inh [20]: 96.8%

COc1ccc(COc2cc(-n3cnc4ccccc43)sc2C(N)=O)cc1 [GSK1024304]
%Inh [1]: 40%
%Inh [2]: 0%
%Inh [3]: 0%
%Inh [4]: 2%
%Inh [5]: 0%
%Inh [6]: 0%
%Inh [7]: 12%
%Inh [8]: 13%
%Inh [9]: 6%
%Inh [10]: 0%
%Inh [11]: 0%
%Inh [12]: 0%
%Inh [13]: 0%
%Inh [14]: 15%
%Inh [15]: 14%
%Inh [16]: 0%
%Inh [17]: 35%
%Inh [18]: 0%
%Inh [19]: 36%
%Inh [20]: 0%

Nc1nccc(-c2c(-c3ccc(F)cc3)ncn2C2CCN(CC(F)(F)F)CC2)n1 [SB-236560]
%Inh [1]: 58%
%Inh [2]: 31%
%Inh [3]: 0%
%Inh [4]: 0%
%Inh [5]: 0%
%Inh [6]: 17%
%Inh [7]: 35%
%Inh [8]: 0%
%Inh [9]: 22%
%Inh [10]: 0%
%Inh [11]: 0%
%Inh [12]: 8%
%Inh [13]: 0%
%Inh [14]: 0%
%Inh [15]: 0%
%Inh [16]: 49%
%Inh [17]: 96.6%
%Inh [18]: 11%
%Inh [19]: 8%
%Inh [20]: 0%

NCCNS(=O)(=O)c1ccc(-c2ccnc3[nH]ccc23)cc1 [GSK977617]
%Inh ([1]; 1 µM): 90% and 80%
%Inh ([2]; 1 µM): 13% and 7%
%Inh [3]: 9%
%Inh ([4]; 1 µM): 5% and 15%
%Inh [5]: 0%
%Inh ([6]; 1 µM): 7% and 0%
%Inh ([7]; 1 µM): 8% and 15%
%Inh ([8]; 1 µM): 0% and 5%
%Inh ([9]; 1 µM): 36% and 0%
%Inh [10]: 0%
%Inh ([11]; 1 µM): 8% and 0%
%Inh ([12]; 1 µM): 11% and 0%
%Inh ([13]; 1 µM): 32% and 25%
%Inh ([14]; 1 µM): 98.1% and 97.3%
%Inh ([15]; 1 µM): 18% and 0%
%Inh [16]: 0%
%Inh ([17]; 1 µM): 0% and 8%
%Inh [18]: 0%
%Inh ([19]; 1 µM): 65% and 49%
%Inh ([20]; 1 µM): 29% and 55%

COc1cc2c(cc1OCCN1CCN(C)CC1)ncc1c3ccc(C#N)cc3[nH]c21
%Inh [1]: 0%
%Inh [2]: 0%
%Inh [3]: 24%
%Inh [4]: 3%
%Inh [5]: 0%
%Inh [6]: 0%
%Inh [7]: 0%
%Inh [8]: 0%
%Inh [9]: 0%
%Inh [10]: 0%
%Inh [11]: 35%
%Inh [12]: 3%
%Inh [13]: 0%
%Inh [14]: 89%
%Inh [15]: 0%
%Inh [16]: 0%
%Inh [17]: 0%
%Inh [18]: 1%
%Inh [19]: 7%
%Inh [20]: 35%

Cc1c2ccc(N(C)c3ccnc(Nc4cccc(S(N)(=O)=O)c4)n3)cc2nn1Cc1ccccc1.Cl.Cl [GW787226]
%Inh [1]: 0%
%Inh [2]: 0%
%Inh [3]: 0%
%Inh [4]: 6%
%Inh [5]: 0%
%Inh [6]: 0%
%Inh [7]: 0%
%Inh [8]: 0%
%Inh [9]: 0%
%Inh [10]: 0%
%Inh [11]: 0%
%Inh [12]: 50%
%Inh [13]: 24%
%Inh [14]: 25%
%Inh [15]: 17%
%Inh [16]: 0%
%Inh [17]: 0%
%Inh [18]: 2%
%Inh [19]: 0%
%Inh [20]: 35%
